# Compound activity as filed in PubChem BioAssay.
# JMJD2A Tudor = inhibitors of human JMJD2A Tudor domain | AlphaScreen JMJD2A-Tudor / H3K4me3 peptide binding | AID 504339 | 4.4% of 390,000 active | Potency, µM (series often up to 114 µM), for the others: top-dose activity change, negative = inhibition, hits mostly inhibitors; note: % is set by controls: 0 for no effect and ±100 for the full control effect; nearly all actives have a fitted effect of over 50% in size
# Target sequence (O75164 whole entry, looked up, the tested form may be a part): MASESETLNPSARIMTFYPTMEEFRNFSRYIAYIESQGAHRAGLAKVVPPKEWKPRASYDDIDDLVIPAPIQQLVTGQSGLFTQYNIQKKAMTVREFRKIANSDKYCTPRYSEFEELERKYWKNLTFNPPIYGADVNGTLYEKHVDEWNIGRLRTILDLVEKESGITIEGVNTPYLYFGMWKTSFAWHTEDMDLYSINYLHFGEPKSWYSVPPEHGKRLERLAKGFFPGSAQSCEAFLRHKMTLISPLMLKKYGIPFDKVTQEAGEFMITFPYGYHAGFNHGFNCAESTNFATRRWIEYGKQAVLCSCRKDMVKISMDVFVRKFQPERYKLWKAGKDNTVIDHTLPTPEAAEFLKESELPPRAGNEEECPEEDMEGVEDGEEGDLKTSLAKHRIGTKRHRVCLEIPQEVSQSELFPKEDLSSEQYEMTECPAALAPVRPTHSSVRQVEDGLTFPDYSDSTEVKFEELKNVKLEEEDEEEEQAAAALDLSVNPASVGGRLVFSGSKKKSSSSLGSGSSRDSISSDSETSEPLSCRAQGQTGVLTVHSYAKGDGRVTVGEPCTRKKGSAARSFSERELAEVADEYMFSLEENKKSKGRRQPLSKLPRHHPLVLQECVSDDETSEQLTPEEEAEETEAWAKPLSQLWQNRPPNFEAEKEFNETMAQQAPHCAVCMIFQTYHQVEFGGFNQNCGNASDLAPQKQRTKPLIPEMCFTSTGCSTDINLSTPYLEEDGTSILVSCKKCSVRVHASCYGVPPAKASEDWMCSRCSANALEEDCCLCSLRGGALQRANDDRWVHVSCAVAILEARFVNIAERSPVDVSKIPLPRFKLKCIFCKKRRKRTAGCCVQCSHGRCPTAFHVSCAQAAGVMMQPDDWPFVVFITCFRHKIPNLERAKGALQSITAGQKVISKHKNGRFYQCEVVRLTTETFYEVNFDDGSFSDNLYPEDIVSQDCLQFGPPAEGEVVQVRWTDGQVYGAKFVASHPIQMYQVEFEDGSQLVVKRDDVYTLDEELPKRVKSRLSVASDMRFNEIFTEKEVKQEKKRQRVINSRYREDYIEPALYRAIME
# BAZ2B inh = blocks human BAZ2B; Q9UIF8; AlphaScreen BAZ2B-H3K14Ac peptide displacement; Potency, µM (series often up to 114 µM), inactives show at the highest dose activity change, negative = inhibition, most hits filed as inhibitors; 4.4% of 360,000 active; note: % is set by controls: 0 for no effect and ±100 for the full control effect; nearly all actives have a fitted effect of over 60% in size
#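 Protein-peptide AlphaScreen: BAZ2B 50 nM, b-H3K14Ac 50 nM, 1x PBS pH 7.4 + 0.01% Tween-20. Preincubation 30 min RT; cpd 30 min RT (top 110 uM); beads 20 min RT, light-protected.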
# L3MBTL1 block = inhibitors of human L3MBTL1; Q9Y468; AlphaScreen L3MBTL1–H3K9me1 peptide binding; Potency, µM (highest dose often 57.1 µM), inactives show at the highest dose activity, negative = inhibition, most hits filed as inhibitors; 0.66% of 230,000 active; AID 485360; note: % is set by controls: 0 for no effect and ±100 for the full control effect; nearly all actives have a fitted effect of over 60% in size
#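 L3MBTL1 (50 nM) pre-complexed 30 min with biotinylated H3(1-15)K9me1 peptide (75 nM), then compounds added for 30 min at room temperature; AlphaScreen streptavidin donor/nickel chelate acceptor beads (10 ug/mL final) read after 30 min dark incubation.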
# GLS inh = inhibitors of human glutaminase (GLS); O94925; GLS enzymatic activity, qHTS titration; Potency, µM (doses to about 45.5 µM), without a hit: top-dose activity change, negative = inhibition, usual class: inhibitors; 0.21% of 410,000 active; note: % is set by controls: 0 for no effect and ±100 for the full control effect
#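 Coupled fluorescence readout: glutamate oxidase/HRP/Amplex Red detect glutamate formed by hKGA from L-glutamine (1 mM solution added). Buffer 45 mM KH2PO4 pH 8.2, 0.02% Tween-20; reads at t0 and 30 min RT.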
# HP1b chromo inh = inhibitors of HP1-beta chromodomain binding to methylated histone tails; P83916; AlphaScreen HP1-beta / biotin-H3K9me3 peptide binding; Potency, µM (top dose mostly 114 µM), inactives show top-dose activity change, negative = inhibition, actives largely listed as inhibitors; 0.56% of 390,000 active; AID 540317; note: nearly all actives have a fitted effect of over 70% in size
#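 Compound inhibition of the preformed complex between 50 nM HP1-beta and 50 nM biotinylated H3K9me3 peptide was read by AlphaScreen. Buffer was PBS pH 7.4 with 0.01% Tween-20. Incubations ran 30 min at room temperature, with 10 ug/mL donor/acceptor beads.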
# G9a inh = blocks human histone lysine methyltransferase G9a; AID 504332; Potency, µM (titrated, usually from 102 µM), inactives show at the top dose activity, negative = inhibition, usual class: inhibitors; 8.8% of 350,000 active; G9a H3K9 monomethylation, AlphaScreen, 2 h; note: % is set by controls: 0 for no effect and ±100 for the full control effect; nearly all actives have a fitted effect of over 75% in size
#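 Readings reflect AlphaScreen signal from monomethyl-H3K9 antibody detection. HMT at 20 nM; substrate b-H3K9 500 nM; cofactor SAM 20 uM; 2 h RT reaction; compounds tested as titrations in qHTS with 15 min preincubation.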
# Numbers without * were called inactive; ? = inconclusive; · = no result given; [ ] = remark or other dose. Hits are enriched below; roughly 10% of the tested compounds scored in any of these assays. Calls come from the whole dose curve; as a rule, active = well fitted curve in the direction sought with a large enough effect; inconclusive = small, poorly fitted or top-dose-only effect, or another doubt; inactive = no such curve, though single readings can be large; an effect the other way counts as inactive or inconclusive. Potency is the fitted concentration of half-maximal effect.
SMILES,JMJD2A Tudor,BAZ2B inh,L3MBTL1 block,GLS inh,HP1b chromo inh,G9a inh
O=C(NCCN1CCCCC1)c1ccc(Cn2c(SCc3cccc(F)c3)nc3cccnc32)cc1,-4.4%,-17.5%,·,-2.2%,31.0%,-23.8%[59 µM]
CCN=c1scc(-c2ccc3c(c2)NC(=O)CO3)n1N=C1CCCC1,?,50.1µM*,-10.0%,-1.2%,?,?
C=NCc1cc2c(OC[C@@H](O)CNC(C)(C)C)cccc2[nH]1,·,·,·,·,·,28.9%[59 µM]
CCN(CC)S(=O)(=O)c1ccc(NC2=NS(=O)(=O)c3ccccc32)cc1,-4.9%,?,·,-4.6%,32.8%,4.3%
CCSc1nnc2c(n1)OC(c1ccc(OC)c(OC)c1)N(C(C)=O)c1ccccc1-2 (stereo unspecified),-12.8%,-4.8%,·,3.0%,1.3%,7.2%[59 µM]
CCOc1ccc(S(=O)(=O)/N=C(\N)c2ccccc2)cc1,-10.0%,-14.0%,6.8%,-30.3%,0.5%,35.5µM*
CC1CCc2nc3ccc(S(=O)(=O)N4CCC(C(=O)O)CC4)cc3c(C(=O)O)c2C1 (stereo unspecified),?,?,-3.4%,-5.3%,38.1%,31.6µM*
C[C@@H]1NC(=O)c2cc([N+](=O)[O-])cc(I)c2NCCCC[C@@H](C(N)=O)NC(=O)[C@H](CC(N)=O)NC1=O,-19.9%,?,1.7%,-0.1%,32.6%,31.6µM*
Cc1cc(Cl)ccc1NNC(=O)c1cccs1,-8.1%[57.1 µM],-34.6%,4.0%,?,11.7%,·
CCOC(=O)c1nc(NNC(=O)c2ccc([N+](=O)[O-])cc2)sc1C,?,?,-2.7%,7.0%,-12.7%,44.7µM*
COc1ccc(OC)c(NC(=O)c2c(N3CCCC3=O)c3cc(OC)ccc3n2C)c1,-29.0%,?,·,3.1%,-0.4%,?
CCc1nnc(NC(=O)CSc2sc3c(O)cc(=O)[nH]c3c2C#N)s1,20µM*,20µM*,·,?,39.8µM*,10µM*
CCOC(=O)c1c(NC(=O)c2cc3nc(-c4ccc(Br)cc4)cc(C(F)(F)F)n3n2)sc(C(C)=O)c1C,-17.3%,-5.6%,·,-15.9%,-2.2%,?
Cc1ccc(OCC(O)CN2CCN(Cc3ccc4c(c3)OCO4)CC2)c(C)c1 (stereo unspecified),?,?,-6.3%,7.6%,?,-6.4%[59 µM]
CCN1C/C(=C/c2ccc(OC)c(O)c2)C(=O)/C(=C/c2ccc(OC)c(O)c2)C1,-20.3%,·,-7.9%,1.4%,17.2%,?
OCC(O)/C=N/Nc1nc(N2CCCCC2)nc(N2CCCCC2)n1 (stereo unspecified),-5.2%,-17.2%,·,0.8%,53.7%,56.2µM*
CCc1ccc(CNC(=O)C2Cc3cc(S(=O)(=O)N4CCCCCC4)ccc3N2C(C)=O)cc1 (stereo unspecified),-6.3%,-3.2%,·,-4.2%,3.1%,7.7%[59 µM]
C=CCN1C(=O)/C(=C\C=C2\N(C)c3ccccc3C2(C)C)SC1=S,?,?,-11.2%,15.7%,?,15.8µM*
COCc1nnc(NS(=O)(=O)c2ccc(F)cc2)s1,3.0%,-7.5%,4.4%,-0.6%,39.2%,-119.6%
COc1cc(C(=O)NCc2nnc(SCC(=O)Nc3nccs3)o2)cc(OC)c1OC,?,44.7µM*,?,2.6%,35.7%,-2.9%
Cc1ccc(S(=O)c2ccc(NC(=O)C3CC3)cc2C#N)cc1 (stereo unspecified),14.1µM*,-0.9%,24.9%,?,-18.0%,2.1%
Cc1nnc2n(Cc3ccccc3)c(=O)c3c4c(sc3n12)CCCC4,·,2.3%,·,·,·,-3.2%[59 µM]
C=CCOc1ccc(CNc2ccc3[nH]c(=O)[nH]c3c2)cc1,?,-12.4%,-3.2%,11.2µM*,-27.6%,-12.0%
N#CC1=C(C2CC2)CC(c2ccccc2)C(C#N)=C1N (stereo unspecified),-8.5%,0.8%,-6.9%,-6.9%,52.0%,50.1µM*
Cc1ccc(S(=O)(=O)Cc2cc(F)c([N+](=O)[O-])cc2[N+](=O)[O-])cc1,-33.3%,56.2µM*,·,5.3%,19.4%,50.1µM*
SMILES,JMJD2A Tudor,BAZ2B inh,L3MBTL1 block,GLS inh,HP1b chromo inh,G9a inh
O=C(NC1CCCCC1)c1ccc2c(c1)N(Cc1ccccc1Cl)C(=O)c1ccccc1S2,-15.4%,-0.2%,·,-9.1%,26.2%,4.6%[59 µM]
CN(C)CCCN(C(=O)c1ccc2c(c1)CCCC2)c1nc2ccc(F)cc2s1,?,?,?,2.8%,-21.1%,44.7µM*
COC(=O)C1=C(C)N(Cc2ccccc2)C(=S)N[C@H]1CCc1ccccc1,·,-10.7%,·,·,·,6.7%[12.7 µM]
CC(=O)Nc1ccc(NC(=O)Cc2sc(-c3cccnc3)nc2-c2ccc(C)cc2)cc1,-9.7%,-16.1%,-0.2%,-1.5%,29.5%,44.7µM*
COc1cccc(/C=N/NC(=O)C(=O)N/N=C/c2cccc(OC)c2O)c1O,100µM*,50.1µM*,?,3.9%,37.3%,4.9%
CCc1cccc(C)c1NC(=O)C(C)Sc1nc2c(c(=O)[nH]1)CCCC2 (stereo unspecified),-3.3%,-7.5%,·,-0.4%,22.8%,-2.3%[59 µM]
CCN(CC)CCOC(=O)c1cccnc1,·,·,·,-2.4%,·,-25.6%[12.7 µM]
COc1ccc(CN2C(=O)c3cccnc3C2O)cc1 (stereo unspecified),?,39.8µM*,·,?,-23.5%,?
COc1cc(NC(=O)C2=CC(c3cccs3)=NS(=O)(=O)N2C)cc(OC)c1OC,?,?,-22.2%,11.4%,8.1%,44.7µM*
Cc1cccc(/N=C/c2sc3ccccc3c2O)n1,?,?,-13.9%,8.8%,?,31.6µM*
COc1ccc(-n2c(=O)c3ccc(C(=O)NCc4ccc(C)cc4)cc3n(CC(=O)Nc3cccc(F)c3)c2=O)cc1,2.3%,·,·,1.2%,28.3%,2.4%[59 µM]
N#CCSCC(=O)Nc1ccc(Br)cc1,-13.7%,11.2%,·,-0.7%,10.7%,10.5%[2.33 µM]
CC1(C(=O)O)CCC2(C)CCC3(C)C(=CC(=O)C4C5(C)CCC(O)C(C)(C)C5CCC43C)C2C1 (stereo unspecified),·,·,·,1.2%,·,-5.9%[12.7 µM]
O=[N+]([O-])c1ccccc1/C=C/C=N/n1c(-c2ccco2)n[nH]c1=S,22.4µM*,?,-16.5%[2.29 µM],?,-14.9%,-130.8%
COc1ccc(OC)c(NC2c3ncccc3C(=O)N2Cc2ccco2)c1 (stereo unspecified),-33.8%,?,-5.5%,26.7%,2.6%,50.1µM*
COc1ccc(C(=O)Nc2ccc3c(c2)OCCO3)cc1,-5.2%,-2.7%,-2.4%,8.9%,13.3%,4.0%[59 µM]
CC1(C)CC(=O)C(C(c2cccnc2)C2C(=O)CC(C)(C)CC2=O)C(=O)C1,-32.3%,-1.3%,·,7.3%,32.4%,50.1µM*
